The list is not random: actives were taken first. Their share in the collection is about 2.6%.
aDG glyco act: alpha-DG glycosylation activation; Pro5-aDG cells, alpha-DG glycosylation AlphaScreen (IIH6); 0% Pro5, 100% B10-LARGE cell signal; activation, % at 10 µM; hit rate 0.22% among 360,000;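 active = activation of at least 8% versus controls, or a plate z-score of at least 8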;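 also: Pro5 are CHO cells carrying HIG-tagged alpha-DG that lacks glycosylation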
LGR2 antag: inhibitors of bursicon-induced Drosophila LGR2 receptor cAMP signaling; HEK293 LGR2, CRE-luciferase, bursicon-stimulated, 4 h; inhibition, % at 9.99 µM; hit rate 0.35% among 380,000; AID 720647;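 active = drop in luminescence signal, shown as inhibition above about 50% in the replicate tests, limit read from the data, passing the limit was not always enough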;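 also: agonist challenge used bursicon conditioned medium at about half maximal strength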
EBV LMP1 NFkB: inhibitors of Epstein-Barr LMP1-induced NF-kappaB reporter; hit rate 0.69% among 350,000; inhibition, % at 12.5 µM; LMP1-induced NF-kappaB luciferase reporter cells, luminescence; in the data active = inhibition above about 41%;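 also: 0% = neutral control wells and 100% = reference inhibitor control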
HSP90 inh: HSP90 refolding inhibition in rabbit reticulocyte lysate; luciferase refolding luminescence, 3 h; inhibition, % at 5.6 µM; hit rate 0.91% among 290,000;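 active = inhibition above the screen-wide mean plus 3 SD, computed separately per campaign, cut at about 16% in these data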;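 also: 0% = DMSO wells and 100% = 60 µM geldanamycin wells; inhibitors lower the luminescence because luciferase stays unfolded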
TROY NFkB inh: blocks TROY-dependent signaling in reporter cells | Q293 LMP1-TROYcd NF-kB luciferase reporter, 4 h | inhibition, % at 10 µM | hit rate 0.98% among 360,000 | AID 1347056;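 active = compounds whose plate-normalised and pattern-corrected inhibition of the luciferase reporter signal at the single screening dose is 50% or more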
TWEAK Fn14 block: blocks TWEAK-Fn14 interaction in a reporter cell assay; hit rate 2% among 360,000; TWEAK-stimulated Fn14 reporter cells, luciferase luminescence, 8 h; inhibition, % at 10 µM; in the data active = inhibition above about 50%
HSP90 inh confirm: confirmation of HSP90 inhibitors; shares compounds with HSP90 inh; rabbit reticulocyte lysate, luciferase refolding luminescence, 3 h; inhibition, % at 5.9 µM; hit rate 64% among 2,300; AID 1846; in the data active = inhibition above about 18%;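 also: 0% = vehicle wells and 100% = reference inhibitor wells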
FLuc counter: counter-screen for HSP90 inhibitors: inhibitors of firefly luciferase; hit rate 48% among 2,300; inhibition, % at 5.9 µM; purified native firefly luciferase, luminescence; shares compounds with HSP90 inh;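 active = inhibition above the mean inhibition of all tested sample wells plus 3 SD, cut at about 10% in these data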;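 also: 0% = DMSO with luciferase and 100% = wells lacking luciferase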
Target sequence (P08659 whole entry, looked up): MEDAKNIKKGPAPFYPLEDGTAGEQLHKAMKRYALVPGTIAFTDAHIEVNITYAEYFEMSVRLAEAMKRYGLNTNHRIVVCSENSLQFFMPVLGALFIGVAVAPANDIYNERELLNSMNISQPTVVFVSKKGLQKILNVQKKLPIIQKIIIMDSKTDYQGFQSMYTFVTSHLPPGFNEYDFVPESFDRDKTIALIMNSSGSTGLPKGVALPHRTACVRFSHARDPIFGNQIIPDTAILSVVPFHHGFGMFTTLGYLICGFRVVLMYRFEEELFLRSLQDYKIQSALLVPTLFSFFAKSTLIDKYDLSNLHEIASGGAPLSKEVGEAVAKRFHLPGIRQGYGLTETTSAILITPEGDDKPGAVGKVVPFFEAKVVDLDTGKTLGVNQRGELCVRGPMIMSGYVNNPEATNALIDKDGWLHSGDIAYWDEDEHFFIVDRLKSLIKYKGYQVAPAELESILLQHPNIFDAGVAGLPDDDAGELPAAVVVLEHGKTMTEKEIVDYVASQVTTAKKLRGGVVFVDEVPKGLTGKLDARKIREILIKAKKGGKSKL
Numbers without * were called inactive; . = no result shown; ! = not active in a repeat.

SMILES	aDG glyco act	LGR2 antag	EBV LMP1 NFkB	HSP90 inh	TROY NFkB inh	TWEAK Fn14 block	others
CCN(CC)S(=O)(=O)c1ccc(NN=C(C#N)C#N)cc1	0	.	32	1	63*	67*
Cc1cc(N(CCCl)CCCl)ccc1C=NNC(=O)c1cccnc1	0	1	74*	.	-6	-53
Cc1cccc(N2C(=O)NC(=O)/C(=C\c3cnc(-c4ccccc4)nc3)C2=O)c1	0	9	18	-4	-20	10
CN(C)C(=O)Oc1ccc(-c2cn3cc(Cl)ccc3n2)cc1	0	39	6	33*	-38	49	HSP90 inh confirm=34*;FLuc counter=21*
Nc1ncnc2c1ccn2[C@@H]1O[C@H](CO)[C@@H](O)[C@H]1O	0	93*	92*	.	52*	95*
COc1cccc(-c2ccc3n(c2=O)C[C@@H]2[C@@H](CO)[C@H](C(=O)O)[C@H]3N2Cc2ccccc2F)c1	.	-1	.	.	.	.
CCOP(=O)(OCC)OCC	0	-23	-7	.	0	0
CCOC(=O)C1CCN(/C=C2/C(=O)NC(=O)N(c3ccc(OCC)cc3)C2=O)CC1	0	-17	-6	24*	-10	18	HSP90 inh confirm=-2;FLuc counter=-5
C[C@@H]1C[C@@H]([C@H](O)CC2CC(=O)NC(=O)C2)C(=O)[C@@H](C)C1	0	79*	79*	.	53*	80*
CCC(c1nnnn1-c1ccc(OC)cc1)N1CCC(n2c(=O)[nH]c3ccccc32)CC1 (configuration not stated)	0	-1	.	.	22	7
O=C(c1cc(C(=O)NCc2ccccc2)c(=O)n(Cc2ccccc2)c1)c1cc(Br)ccc1O	0	18	4	-6	24	51*
COc1ccc(-c2ccc([C@@H]3[C@@H](CO)N4CCCCN(C(=O)Cc5ccccc5)C[C@H]34)cc2)cc1	.	0	.	.	.	.
Cc1ccc(N(C)C(=O)Oc2ccc(C(=O)c3ccc(Cl)cc3)cc2)cc1	0	.	7	1	.	68*
CN1C2CCC1CC(OC(=O)c1cccc(O)c1)C2 (configuration not stated)	0	22	4	.	-13	17
O=C(O)[C@H]1[C@H](CO)[C@H]2Cn3c(ccc(-c4ccncc4)c3=O)[C@@H]1N2C(=O)C1CCCC1	.	11	.	.	.	.
CCCCCCOc1ccc(CN2CCN(CC)CC2)cc1	1	.	13	30*	60*	66*	HSP90 inh confirm=25*;FLuc counter=8
N#Cc1cccc(-c2ccc([C@H]3[C@H](CO)N4CCCCN(C(=O)Cc5cccnc5)C[C@@H]34)cc2)c1	.	-16	.	.	.	.
CC(=O)N1[C@@H]2c3ccc(-c4cccc(C(=O)N(C)C)c4)c(=O)n3C[C@H]1[C@H](CO)[C@H]2C(=O)O	.	4	.	.	.	.
CC(=O)OC(C)(C)/C=C/C(=O)C(C)(O)C1C(O)CC2(C)C3CC=C4C(CC(O)C(=O)C4(C)C)C3(C)C(=O)CC12C (configuration not stated)	1	89*	12	.	61*	63*
COc1ccc(C#Cc2ccc([C@H]3[C@@H](CO)N4CCCCN(C(=O)Cc5cccnc5)C[C@@H]34)cc2)cc1	.	-10	.	.	.	.
COc1cc(C(c2c(C)[nH]n(-c3ccccc3)c2=O)c2c(C)[nH]n(-c3ccccc3)c2=O)cc(OC)c1OC	0	-6	5	56*	-28	-3	HSP90 inh confirm=-9;FLuc counter=-4
COc1ccccc1OCCCn1cc(C=O)c2ccccc21	0	-74	-7	18*	35	28	HSP90 inh confirm=22*;FLuc counter=-18
CC(=O)c1c(C)n(C2CCCCC2)c2ccc(O)cc12	1	25	70*	0	53*	86*
COc1cccc(CNC2CN3CCC2CC3)c1OC (configuration not stated)	0	.	-3	0	7	68*
CCCCn1nnnc1C(CCc1ccccc1)N1CCC(n2c(=O)[nH]c3ccccc32)CC1 (configuration not stated)	0	106*	.	.	27	31
SMILES	aDG glyco act	LGR2 antag	EBV LMP1 NFkB	HSP90 inh	TROY NFkB inh	TWEAK Fn14 block	others
COc1ccc(N2C(=O)NC(=O)/C(=C\c3cn(C)c4ccccc34)C2=O)cc1	0	-4	1	28*	-20	-23	HSP90 inh confirm=-1;FLuc counter=-4
CCOC(=O)c1c(N)n(Cc2ccco2)c2nc3ccccc3nc12	2	.	-5	-2	10	7
Oc1ccc(-[n+]2c(-c3ccccc3)cc(-c3ccccc3)cc2-c2ccccc2)cc1	0	103*	32	.	62*	87*
CC12CC[C@H]3[C@@H](CCC4(O)C[C@H](O)CCC34/C=N/NC(=O)c3ccccc3O)C1(O)CCC2C1=CC(=O)OC1 (some centres not stated)	0	39	-6	-2	-7	-25
N#Cc1ccc(Cn2cc(C=O)c3ccccc32)cc1	0	17	3	-3	5	9
C=C1C(=O)O[C@@H]2C[C@@H](C)[C@@H]3C=CC(=O)[C@@]3(C)[C@@H](O)[C@H]12	0	102*	94*	.	32	104*
CC=Cc1ccc2n(c1=O)C[C@@H]1[C@@H](CO)[C@H](C(=O)O)[C@H]2N1S(=O)(=O)c1ccccc1F (mixture of isomers)	.	-13	.	.	.	.
Cc1cc(C)n(-c2ccc(NN=C(C#N)C#N)cc2)n1	0	82*	57*	7	65*	84*
C[C@@H]1CN([C@H](C)CO)C(=O)c2c(c3ccccc3n2C)-c2ccccc2CO[C@H]1CN(C)C(=O)Oc1ccccc1	.	17	.	.	.	.
C/C=C/c1ccc([C@H]2[C@H]3CN(C(=O)Cc4ccncc4)CCCCN3[C@H]2CO)cc1	.	-21	.	.	.	.
CC12CC[C@H]3[C@@H](CCC4(O)C[C@H](O)CCC34/C=N/NC(=O)c3ccccc3F)C1(O)CCC2C1=CC(=O)OC1 (some centres not stated)	0	-6	2	0	-13	95*
CCn1nc(/C=C/c2ccccc2)nc2c(=O)n(C)c(=O)nc1-2	0	104*	72*	85*	83*	106*	HSP90 inh confirm=96*;FLuc counter=88*
COC(=O)[C@H]1[C@H](CO)[C@H]2Cn3c(ccc(C4=CCCCC4)c3=O)[C@@H]1N2C(=O)Cc1ccccn1	.	-9	.	.	.	.
CC1CN=C(NC(C)c2ccccc2)S1 (configuration not stated)	1	-12	-11	17*	-2	3	HSP90 inh confirm=-4;FLuc counter=-8
Cc1ccc(OCCOc2cccc(C=C3C(=O)NC(=O)NC3=O)c2)cc1	0	28	13	30*	-65	27	HSP90 inh confirm=45*;FLuc counter=14*
O=C(NC1CCCCC1)Oc1cc2oc(=O)sc2cc1Cl	0	-3	-1	18*	0	12	HSP90 inh confirm=2;FLuc counter=-7
Cc1ccc(-n2c(O)c(/C=C/C=Nc3ccccc3)c(=O)[nH]c2=O)cc1	0	-10	-9	3	-13	8
CN(C)C(=O)Oc1cccc(-c2cn3cc(Cl)ccc3n2)c1	0	-25	-14	6	-62	-8
COCC(=O)N1[C@@H]2c3ccc(C4=CCCC4)c(=O)n3C[C@H]1[C@H](CO)[C@H]2C(=O)OC	.	-16	.	.	.	.
Cc1cccc(S(=O)(=O)N2[C@@H]3Cn4c(ccc(-c5cccc(F)c5)c4=O)[C@H]2[C@@H](C(=O)O)[C@@H]3CO)c1	.	21	.	.	.	.
